An excerpt weighted towards active compounds, which were near 2.6% of everything screened.
EWS-Fli inh: EWS/Fli-driven NR0B1 reporter inhibitors, primary screen, A673 cells, NR0B1 luciferase, luminescence, MLPCN library; viability-normalised; 350,000 compounds, 0.67% hits; inhibition, % at 12.6 µM;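 active means mean inhibition of at least 50% after viability correction, with every replicate also passing that limit; inconclusive means mean reaches 50% but only one of two replicates passes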;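 further: firefly luciferase signal divided by Alamar Blue viability fluorescence both relative to DMSO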
TWEAK-Fn14 inh: inhibitors of TWEAK-Fn14 signaling, primary screen, luciferase reporter cells, uHTS | TWEAK-stimulated Fn14 reporter cells, luciferase luminescence, 8 h | inhibition, % at 10 µM | 360,000 compounds, 2% hits; in the data active means inhibition above about 50%
TROY NFkB inh: inhibitors of TROY-driven NF-kB signaling, primary screen, Q293 LMP1-TROYcd cells, NF-kB luciferase, uHTS | Q293 LMP1-TROYcd NF-kB luciferase reporter, 4 h | inhibition, % at 10 µM | 360,000 compounds, 0.98% hits | AID 1347056, 2019;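 active means compounds whose plate-normalised and pattern-corrected inhibition of the luciferase reporter signal at the single screening dose is 50% or more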
CF NFkB block: inhibitors of PAF-induced NF-kB signaling, primary screen, cell-based, GFP fluorescence, uHTS | 360,000 compounds, 0.86% hits | AID 588850, 2011 | inhibition, % at 5 µM | KKLEB NF-kB-GFP reporter, GFP fluorescence overnight;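 active means at least 50% inhibition at 5 µM, scaled per plate between neutral and stimulator controls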;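 further: PAF is a Pseudomonas aeruginosa culture filtrate used as stimulus; plate controls were PAF-stimulated DMSO wells for no effect and unstimulated DMSO wells for full effect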
KKLEB tox: cytotoxicity in KKLEB CF airway cells, primary screen, cytotoxicity control for CF NF-kB inhibitor project, cell-based, uHTS, fluorescence assay plates. KKLEB CF airway cells viability, ATPlite luminescence, overnight; stronger effect = lower value; cells stimulated with P. aeruginosa culture filtrate. activity change (cytotoxicity), % at 5 µM. 360,000 compounds, 0.36% hits. AID 602141, 2011;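 active means corrected activity change at or below -50% at 5 µM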
LGR2 inh: inhibitors of bursicon-induced LGR2 CRE-luciferase signal, primary screen, cell-based, HEK293, CRE-luciferase reporter, bursicon stimulation. AID 720647, 2013. Drosophila bursicon receptor LGR2 (rickets). 380,000 compounds, 0.35% hits. bursicon-stimulated, 4 h. inhibition, % at 9.99 µM;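 active means drop in luminescence signal, shown as inhibition above about 50% in the replicate tests, limit read from the data, passing the limit was not always enough; inconclusive means probably only some replicates passing the limit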;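 further: agonist challenge used bursicon conditioned medium at about half maximal strength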
An asterisk follows results filed as active; ? = inconclusive; / = not tested or not shown.

SMILES | EWS-Fli inh | TWEAK-Fn14 inh | TROY NFkB inh | CF NFkB block | KKLEB tox | LGR2 inh
CCN(CC)C(=O)CSc1nc(-c2ccc(C)cc2)nc2c1COC(C)(C)C2 | / | 58* | 58* | 1 | 15 | /
O=C(Nc1ccc(CN2CCOCC2)cc1)c1ccc(-c2ccc(Br)cc2)o1 | -1 | 28 | 53* | 6 | -10 | -1
O=C(C[C@@H]1C=C[C@H](NC(=O)CC2CC2)[C@H](CO)O1)NCc1ccccc1 | 0 | / | / | / | / | -1
CC(C)C[C@@H](CO)N(Cc1ccccc1)S(=O)(=O)N(Cc1ccccc1)[C@@H](CO)CC(C)C | / | 16 | 53* | 27 | -2 | /
CCOC(=O)C1CCCN(c2ccc(NC(=O)c3snc4c(=O)[nH]c(C)nc34)cc2)C1 (stereo unspecified) | 2 | -28 | 51* | -18 | -1 | -8
C=CCn1c(C)cc(C(=O)CN2C(=O)c3ccccc3S2(=O)=O)c1C | / | 104* | 88* | -14 | -5 | /
COc1ccccc1S(=O)(=O)N[C@@H]1C=C[C@@H](CC(=O)N2CCN(C)CC2)O[C@@H]1CO | 1 | / | / | / | / | -12
Cc1cccc(NC(=O)c2ccc(Cl)c(S(=O)(=O)N3CCc4ccccc43)c2)n1 | -6 | 58* | 37 | -2 | 12 | 4
Cc1noc(C)c1S(=O)(=O)Nc1ccc2c(c1)C(=O)N([C@@H](C)CO)C[C@H](C)[C@@H](CN(C)Cc1ccc(C(=O)O)cc1)O2 | -13 | / | / | / | / | -13
COC(=O)c1ccccc1OCCCOc1ccc(C=O)cc1OC | / | 53* | 34 | -10 | 1 | -14
C[C@H]1CN([C@@H](C)CO)C(=O)c2cc(C#CC3CCCCC3)cnc2O[C@@H]1CN(C)Cc1cncnc1 | 5 | / | / | / | / | -17
C[C@@H]1CN([C@@H](C)CO)C(=O)c2cc(NC(=O)Nc3ccccc3)ccc2O[C@H]1CN(C)S(=O)(=O)c1cccs1 | -15 | / | / | / | / | -16
Cc1nc2ccccc2nc1SCC(=O)c1ccccc1 | / | 60* | 43 | 18 | -14 | -15
COc1ccc(NC(=O)COC(=O)c2ccc(OCc3ccccc3Cl)c(OC)c2)c(OC)c1 | / | -59 | -24 | 61* | -75* | 6
CN1CCCN=C1COC(=O)C(O)(c1ccccc1)C1CCCCC1 (stereo unspecified) | -9 | 1 | 7 | 19 | -64* | -16
Cc1cc(=O)n2c3c(c4c(cc13)c(CN(C)C)cc(=O)n4C)OC2 | ? | -24 | 52* | -83 | -2 | 105*
Cc1ccc(-c2cc(NC=O)c3ncc(-c4cnn(C)c4)n3c2)cc1 | 56* | 2 | -19 | 13 | -16 | -14
Cc1ccc(NC(=O)c2ccc3c(c2)OCCO3)nc1 | 35 | 62* | 29 | 8 | -11 | 49
Cc1cc(C)c2c(N)c(C(=O)c3ccc(Cl)cc3Cl)sc2n1 | / | 52* | 30 | 49 | 7 | -6
N#Cc1cc2c(nc1SCC(N)=O)CCCCC2 | / | -4 | -2 | 6 | 6 | /
C[C@H]1CN([C@@H](C)CO)C(=O)Cc2cc(NS(C)(=O)=O)ccc2O[C@H]1CN(C)C | -6 | / | / | / | / | 7
Cc1ccnc(NC(=O)CCC2COc3ccccc3O2)c1 (stereo unspecified) | / | -20 | 7 | 42 | -5 | /
C[C@H]1CN([C@@H](C)CO)C(=O)c2cc(C#CC3(O)CCCC3)cnc2O[C@@H]1CN(C)C(=O)C1CCOCC1 | -1 | / | / | / | / | -10
O=C1C=CC(=Nc2cccc3c2C(=O)c2ccccc2-3)O1 | / | -19 | -84 | -46 | 2 | /
C[C@H]1CN([C@@H](C)CO)C(=O)c2cccc(NS(=O)(=O)c3ccc(Cl)cc3)c2O[C@@H]1CN(C)C(=O)Nc1ccc(C(F)(F)F)cc1 | -8 | / | / | / | / | 1
SMILES | EWS-Fli inh | TWEAK-Fn14 inh | TROY NFkB inh | CF NFkB block | KKLEB tox | LGR2 inh
CN(C)c1ccc2c(c1)[C@@H]1C[C@@H](CC(=O)NCc3ccc(-c4ccccc4)cc3)O[C@@H](CO)[C@@H]1O2 | 55* | / | / | / | / | -19
COc1cccc(S(=O)(=O)N2CCCCN3[C@H](CO)[C@@H](c4ccc(-c5cccnc5)cc4)[C@@H]3C2)c1 | 3 | / | / | / | / | -7
O=C1C=C(Nc2ccccc2)C(=O)c2ccccc21 | -35 | 17 | -49 | 60* | -8 | 19
CC(CCc1ccccc1)NC(=O)COC(=O)c1ccc([N+](=O)[O-])cc1 (stereo unspecified) | 0 | 21 | -19 | -21 | 0 | -1
COc1ccc(NC(=O)Nc2ccc3c(c2)CC(=O)N([C@@H](C)CO)C[C@H](C)[C@@H](CN(C)C(=O)Nc2ccc(OC)cc2)O3)cc1 | -3 | / | / | / | / | -16
COC(=O)c1ccccc1OCCOCCOc1cccc2cccnc12 | 8 | -4 | 3 | 6 | -3 | 0
COC(=O)c1c(NC(=O)C2CC=CCC2C(=O)O)sc2c1CCCCC2 (stereo unspecified) | 15 | 96* | 2 | -26 | 5 | -1
O=C(O)c1cc(S(=O)(=O)Nc2ccc3c(c2)OCCO3)c(Cl)cc1Cl | 33 | 91* | 83* | 4 | -5 | 18
COc1ccc(C(=O)CC(Nc2ccc([N+](=O)[O-])cc2)c2ccc(Cl)cc2)cc1 (stereo unspecified) | / | 53* | 11 | 4 | -16 | 26
C[C@@H]1CN([C@@H](C)CO)C(=O)c2cccc(NS(=O)(=O)c3ccc(F)cc3)c2O[C@H]1CN(C)CC1CC1 | -2 | / | / | / | / | -6
C[C@@H]1CN([C@H](C)CO)C(=O)c2cc(NC(=O)Nc3ccc(C(F)(F)F)cc3)ccc2O[C@@H](C)CCCCO[C@H]1CN(C)Cc1ccc2c(c1)OCO2 | 77* | / | / | / | / | 7
COc1ccc2c(c1)c(CC(=O)OCC(=O)O)c(C)n2C(=O)c1ccc(Cl)cc1 | 5 | -9 | -2 | 1 | 1 | -20
Cc1nnsc1C(=O)N/N=C/c1ccc2ccccc2c1O | / | 54* | 26 | 1 | -2 | -3
O=C(c1ccccn1)N1N=C2/C(=C/c3ccccc3)CCCC2C1c1ccccc1 (stereo unspecified) | 14 | 9 | -10 | 9 | -5 | 4
C=CCNC(=O)/C(C#N)=C/c1c(C)nn(-c2ccc(Cl)cc2)c1Cl | 4 | 51* | 0 | 23 | -12 | 21
CCCCCc1cc(=O)oc2c(C(CCN(CC)CC)c3cc(OC)c(OC)c(OC)c3)c(OC)cc(OC)c12 (stereo unspecified) | 51* | -14 | 5 | 12 | -11 | /
C[C@H](CO)N1C[C@H](C)[C@@H](CN(C)C(=O)c2ccccc2)OCCCC[C@H](C)Oc2ccc(NC(=O)Nc3cccc4ccccc34)cc2C1=O | 4 | / | / | / | / | 22
CCOc1ccc2nc(NC(=O)c3cnccn3)sc2c1 | / | 19 | -69 | -7 | -10 | /

Bioassay records: PubChem BioAssay, several laboratories
